Experimental data: the supplement of paper PMC12669032

The compounds below were run on Fusobacterium nucleatum subsp. animalis (assay: growth AUC relative to DMSO control (median of replicates) (fraction); higher = more growth (less inhibition), active = hit call of the paper). Conditions: 20 µM; 24 h;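 active = AUC reduced over 20% with Padj below 0.05 in at least 2 of 3 replicates; inactive = otherwise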.
How it was run: (§1)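 Gut bacterial monocultures in mGAM were treated with 20 µM compound (1% DMSO) and grown anaerobically at 37 °C in round-bottom 96-well plates from OD600 0.05. OD600 was read hourly for 24 h, with the minimum OD set to 0. Area under the growth curve was normalised to the plate median of solvent-only wells, or to row and column medians on the industrial chemical plate. Each value is the median of three biological replicates, each grown on a separate day.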

Row | Structure (SMILES) | growth AUC
1 | C/C(=N\NC(=O)Nc1cc(F)cc(F)c1)c1ncccc1C(=O)[O-].[Na+] | 1.09 (inactive)
2 | OC(Cc1ccccc1Cl)(Cn1cncn1)C1(Cl)CC1 (stereo unspecified) | 0.897 (inactive)
3 | COC(=O)C1(O)c2ccccc2-c2ccccc21 | 0.911 (inactive)
4 | Cc1occc1C(=O)Nc1ccccc1 | 0.933 (inactive)
5 | Clc1ccc(C(c2ccc(Cl)cc2)C(Cl)Cl)cc1 | 1.07 (inactive)
6 | CC1(C)C(C=C(Cl)Cl)C1C(=O)OC(C#N)c1ccc(F)c(Oc2ccccc2)c1 (mixture of isomers) | 0.95 (inactive)
7 | COc1cc(C)c(C(=O)c2c(OC)ccc(Br)c2C)c(OC)c1OC | 1.01 (inactive)
8 | Cc1ccc(NC(=O)c2snnc2C)cc1Cl | 0.938 (inactive)
9 | CN(C)C(=O)C(c1ccccc1)c1ccccc1 | 0.975 (inactive)
10 | Cc1cnc(C2=NC(C)(C(C)C)C(=O)N2)c(C(=O)O)c1 (stereo unspecified) | 0.976 (inactive)
11 | CCNc1nc(NCC)nc(SC)n1 | 1.06 (inactive)
12 | O=c1oc2ccccc2c(O)c1C1CC(c2ccc(-c3ccccc3)cc2)Cc2ccccc21 (stereo unspecified) | 1.02 (inactive)
13 | Oc1ccc(-c2ccccc2)cc1 | 0.968 (inactive)
14 | CNC(=O)N(C)c1nnc(C(C)(C)C)s1 | 0.969 (inactive)
15 | COP(=O)(OC)Oc1ccc(SC)c(C)c1 | 0.986 (inactive)
16 | CC(C)N1C(=O)c2ccccc2NS1(=O)=O | 1.01 (inactive)
17 | COP(=O)(OC)C(O)C(Cl)(Cl)Cl (stereo unspecified) | 0.973 (inactive)
18 | CCOP(=O)(NC(C)C)Oc1ccc(S(C)(=O)=O)c(C)c1 (stereo unspecified) | 1.03 (inactive)
19 | CCOP(=S)(OCC)SCS(=O)(=O)C(C)(C)C | 0.964 (inactive)

Row | Structure (SMILES) | growth AUC
20 | CCCN(CC1CC1)c1c([N+](=O)[O-])cc(C(F)(F)F)cc1[N+](=O)[O-] | 1.09 (inactive)
21 | c1coc(-c2nc3ccccc3[nH]2)c1 | 0.985 (inactive)
22 | CC(Oc1ccc(Cl)cc1Cl)C(=O)O (stereo unspecified) | 0.97 (inactive)
23 | N#Cc1cc(I)c(O)c(I)c1 | 0.828 (inactive)
24 | CCC(C)Nc1c([N+](=O)[O-])cc(C(C)(C)C)cc1[N+](=O)[O-] (stereo unspecified) | 1.02 (inactive)
25 | c1cc2c3c(cccc3c1)CC2 | 1.07 (inactive)
26 | CSC1=N[C@@](C)(c2ccccc2)C(=O)N1Nc1ccccc1 | 1.2 (inactive)
27 | CC1(C)CN=C(NN=C(/C=C/c2ccc(C(F)(F)F)cc2)/C=C/c2ccc(C(F)(F)F)cc2)NC1 | 1.06 (inactive)
28 | CCOc1cc(Oc2ccc(C(F)(F)F)cc2Cl)ccc1[N+](=O)[O-] | 1.09 (inactive)
29 | Nc1cccc(Cl)c1Cl | 1.1 (inactive)
30 | CCNS(=O)(=O)C(F)(F)C(F)(F)C(F)(F)C(F)(F)C(F)(F)C(F)(F)C(F)(F)C(F)(F)F | 0.968 (inactive)
31 | Nc1ccc(Cc2ccc(N)c(Cl)c2)cc1Cl | 0.997 (inactive)
32 | COc1nc(C)nc(NC(=O)NS(=O)(=O)c2ccccc2CCC(F)(F)F)n1 | 0.992 (inactive)
33 | CCOP(=O)(OCC)OP(=O)(OCC)OCC | 1.02 (inactive)
34 | CCNP(=S)(OC)O/C(C)=C/C(=O)OC(C)C (stereo unspecified) | 0.981 (inactive)
35 | CCN(CC)N=O | 0.998 (inactive)
36 | COC(=O)C(C)N(C(=O)Cc1ccccc1)c1c(C)cccc1C (stereo unspecified) | 0.917 (inactive)
37 | C#CCN1C(=O)COc2cc(F)c(N3C(=O)C4=C(CCCC4)C3=O)cc21 | 0.944 (inactive)
38 | N#Cc1c(Cl)c(Cl)c(Cl)c(C#N)c1Cl | 0.908 (inactive)

These compounds were tested on Lactobacillus gasseri in the same assay as above. Conditions: 20 µM; 24 h.
How it was run: as §1

Row | Structure (SMILES) | growth AUC
39 | C/C(=N\NC(=O)Nc1cc(F)cc(F)c1)c1ncccc1C(=O)[O-].[Na+] | 0.796 (inactive)
40 | OC(Cc1ccccc1Cl)(Cn1cncn1)C1(Cl)CC1 (stereo unspecified) | 1.16 (inactive)
41 | COC(=O)C1(O)c2ccccc2-c2ccccc21 | 1.07 (inactive)
42 | Cc1occc1C(=O)Nc1ccccc1 | 0.973 (inactive)
43 | Clc1ccc(C(c2ccc(Cl)cc2)C(Cl)Cl)cc1 | 0.956 (inactive)
44 | CC1(C)C(C=C(Cl)Cl)C1C(=O)OC(C#N)c1ccc(F)c(Oc2ccccc2)c1 (mixture of isomers) | 0.782 (inactive)
45 | COc1cc(C)c(C(=O)c2c(OC)ccc(Br)c2C)c(OC)c1OC | 0.709 (inactive)
46 | Cc1ccc(NC(=O)c2snnc2C)cc1Cl | 1.08 (inactive)
47 | CN(C)C(=O)C(c1ccccc1)c1ccccc1 | 1 (inactive)
48 | Cc1cnc(C2=NC(C)(C(C)C)C(=O)N2)c(C(=O)O)c1 (stereo unspecified) | 1.04 (inactive)
49 | CCNc1nc(NCC)nc(SC)n1 | 1.13 (inactive)
50 | O=c1oc2ccccc2c(O)c1C1CC(c2ccc(-c3ccccc3)cc2)Cc2ccccc21 (stereo unspecified) | 0.574 (inactive)
51 | Oc1ccc(-c2ccccc2)cc1 | 1.04 (inactive)
52 | CNC(=O)N(C)c1nnc(C(C)(C)C)s1 | 1.16 (inactive)
53 | COP(=O)(OC)Oc1ccc(SC)c(C)c1 | 1.1 (inactive)
54 | CC(C)N1C(=O)c2ccccc2NS1(=O)=O | 0.945 (inactive)
55 | COP(=O)(OC)C(O)C(Cl)(Cl)Cl (stereo unspecified) | 1 (inactive)
56 | CCOP(=O)(NC(C)C)Oc1ccc(S(C)(=O)=O)c(C)c1 (stereo unspecified) | 0.993 (inactive)
57 | CCOP(=S)(OCC)SCS(=O)(=O)C(C)(C)C | 1.02 (inactive)

Row | Structure (SMILES) | growth AUC
58 | CCCN(CC1CC1)c1c([N+](=O)[O-])cc(C(F)(F)F)cc1[N+](=O)[O-] | 1.11 (inactive)
59 | c1coc(-c2nc3ccccc3[nH]2)c1 | 0.949 (inactive)
60 | CC(Oc1ccc(Cl)cc1Cl)C(=O)O (stereo unspecified) | 0.927 (inactive)
61 | N#Cc1cc(I)c(O)c(I)c1 | 0.95 (inactive)
62 | CCC(C)Nc1c([N+](=O)[O-])cc(C(C)(C)C)cc1[N+](=O)[O-] (stereo unspecified) | 0.938 (inactive)
63 | c1cc2c3c(cccc3c1)CC2 | 1.05 (inactive)
64 | CSC1=N[C@@](C)(c2ccccc2)C(=O)N1Nc1ccccc1 | 0.853 (inactive)
65 | CC1(C)CN=C(NN=C(/C=C/c2ccc(C(F)(F)F)cc2)/C=C/c2ccc(C(F)(F)F)cc2)NC1 | 0.935 (inactive)
66 | CCOc1cc(Oc2ccc(C(F)(F)F)cc2Cl)ccc1[N+](=O)[O-] | 0.939 (inactive)
67 | Nc1cccc(Cl)c1Cl | 1.05 (inactive)
68 | CCNS(=O)(=O)C(F)(F)C(F)(F)C(F)(F)C(F)(F)C(F)(F)C(F)(F)C(F)(F)C(F)(F)F | 1.05 (inactive)
69 | Nc1ccc(Cc2ccc(N)c(Cl)c2)cc1Cl | 1.04 (inactive)
70 | COc1nc(C)nc(NC(=O)NS(=O)(=O)c2ccccc2CCC(F)(F)F)n1 | 1.06 (inactive)
71 | CCOP(=O)(OCC)OP(=O)(OCC)OCC | 0.954 (inactive)
72 | CCNP(=S)(OC)O/C(C)=C/C(=O)OC(C)C (stereo unspecified) | 0.968 (inactive)
73 | CCN(CC)N=O | 1.04 (inactive)
74 | COC(=O)C(C)N(C(=O)Cc1ccccc1)c1c(C)cccc1C (stereo unspecified) | 0.888 (inactive)
75 | C#CCN1C(=O)COc2cc(F)c(N3C(=O)C4=C(CCCC4)C3=O)cc21 | 0.883 (inactive)
76 | N#Cc1c(Cl)c(Cl)c(Cl)c(C#N)c1Cl | 0.558 (active)
